BH1578 lux ind = induces V. cholerae light production without autoinducers; 350,000 tested, 0.16% active; V. cholerae BH1578 lux reporter, luminescence, 6 h; activation, % at 18.7 µM; in the data active = activation mostly above about 9.7%, no sharp cut-off
GDH-TPI counter-1 = inhibits GDH-TPI coupling enzymes, artifact for Mtb FBA screen. inhibition, % at 4.8 µM. 360,000 tested, 1.2% active. GDH-TPI coupled enzyme counterscreen, NADH absorbance; in the data active = inhibition above about 30%;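 also: 0% = DMSO wells and 100% = wells lacking the enzyme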
PrPC TRFRET = reduces human prion protein on the cell surface; 370,000 tested, 0.43% active; cell surface PrPC, TR-FRET read-out; inhibition, % at 13.8 µM; P04156; in the data active = inhibition above about 24%; also: 0% = median of the test wells and 100% = reference compound wells
SARS 3CLpro inh = SARS-CoV 3CLpro protease inhibition; P0C6X7; recombinant SARS-CoV 3CLpro, quenched FRET peptide cleavage; inhibition, % at 6 µM; 290,000 tested, 0.14% active; AID 1706; in the data active = inhibition above about 12%
FBA Mtb inh = inhibits M. tuberculosis FBA enzyme. inhibition, % at 1 µM. purified M. tuberculosis FBA, fluorescence read-out. 360,000 tested, 2.3% active;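 also: 0% = vehicle and 100% = reference inhibitor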
Target sequence (P9WQA3 whole entry, looked up): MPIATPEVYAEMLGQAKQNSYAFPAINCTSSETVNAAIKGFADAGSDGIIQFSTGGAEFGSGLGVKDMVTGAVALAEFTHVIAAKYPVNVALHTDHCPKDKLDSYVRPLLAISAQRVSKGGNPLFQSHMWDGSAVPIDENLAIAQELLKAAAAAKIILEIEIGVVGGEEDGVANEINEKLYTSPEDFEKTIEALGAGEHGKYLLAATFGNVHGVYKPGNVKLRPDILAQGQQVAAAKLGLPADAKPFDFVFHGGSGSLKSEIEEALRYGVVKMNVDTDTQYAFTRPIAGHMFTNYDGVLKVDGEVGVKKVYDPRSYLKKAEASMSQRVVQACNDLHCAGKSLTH
Mtb FBA confirm = confirmation of M. tuberculosis fructose-bisphosphate aldolase inhibitors | shares compounds with FBA Mtb inh | purified M. tuberculosis FBA, fluorescence read-out | inhibition, % at 1 µM | 5,600 tested, 78% active | AID 651616;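 also: 0% = vehicle wells and 100% = reference inhibitor wells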
GDH-TPI counter-2 = GDH-TPI inhibition counter-screen for FBA inhibitors; shares compounds with FBA Mtb inh; GDH-TPI coupled enzyme counterscreen, fluorescence; inhibition, % at 1 µM; 5,600 tested, 81% active; AID 652141; in the data active = inhibition above about 10%
GDH-TPI dose = inhibits GDH-TPI coupling enzymes in dose response; shares compounds with FBA Mtb inh; GDH-TPI coupled enzyme assay, fluorescence, artifact counterscreen; IC50, µM; 170 tested, 79% active; AID 652145; call rule not given here
Active calls of the source: *; i = inactive; x = no result given; + = active, no number. Hits are enriched below; roughly 3.9% of the tested compounds scored in any of these assays. Rule as the data show it, unless noted: active = inhibition above about 27%; inactive = the rest.

SMILES	BH1578 lux ind	GDH-TPI counter-1	PrPC TRFRET	SARS 3CLpro inh	FBA Mtb inh	Mtb FBA confirm	GDH-TPI counter-2	others
Cc1cscc1-c1nc(NCC2CC2)nc2ccsc12	4.5	4.8	-1.4	x	37.1*	127.0*	100.1*
Oc1ccc2ccccc2c1CNc1cnc2ccccc2c1	-0.7	30.0	3.1	3.2	49.9*	-4.7	-5.5
Cc1cc(SCC(=O)NCC2CCCO2)nc2ccccc12 (centres undefined)	-0.1	11.3	13.7	-1.6	-1.7	x	x
Cn1c2ccccc2c(=O)c2c(=O)n(Cc3ccco3)c(-c3ccc(F)cc3)nc21	-1.0	20.0	4.9	-0.9	0.7	x	x
CC(=NNC(N)=S)c1ccc2cc3c(cc2c1)OCO3	i	24.8	9.9	x	-1.1	x	x
CCOC(=O)NN1C(=O)c2ccccc2NC1c1ccc(OC)cc1 (centres undefined)	-0.3	8.5	2.9	0.1	40.1*	140.5*	119.5*
Cc1ccc(OCC(=O)Nc2ccc(N3CCN(C(=O)c4ccco4)CC3)cc2)cc1	1.5	12.2	0.4	-0.8	2.4	x	x
N#Cc1cc2cc3c(cc2nc1N1CCCCC1)OCCO3	x	13.0	-23.7	4.1	47.5*	55.3*	41.9*
COc1ccccc1N1CCN(CCCCOc2c(OC)cccc2OC)CC1	-0.6	-2.1	-12.4	0.6	-2.7	x	x
CN(C(=O)COc1ccccc1)C1CCS(=O)(=O)C1 (centres undefined)	-0.3	-2.8	-0.2	-2.0	-1.6	x	x
Cc1cc(=O)oc2cc(OCC(=O)N3c4ccccc4NC(=O)C3(C)C)ccc12	x	15.1	5.0	x	33.6*	107.3*	87.2*
CCc1cc2c(CN(C)Cc3ccccc3F)cc(=O)oc2cc1O	i	6.0	-3.0	-3.4	57.6*	+	+
CCc1ccc(NC(=O)C2CCN(S(=O)(=O)c3ccc4[nH]c(=O)ccc4c3)CC2)cc1	-0.4	9.9	5.7	2.7	6.5	x	x
Cn1c(=O)c2cc(NC(=O)NCc3ccc(Cl)cc3Cl)ccc2n1Cc1ccccc1	-0.4	8.0	-3.2	x	48.3*	152.5*	116.6*
CN1CCN(Cc2nc3ccccc3n2C)CC1CCO (centres undefined)	i	4.1	1.0	1.9	-1.2	x	x
CC(C)CNC(=O)CSc1nc2scc(-c3ccccc3)c2c(=O)[nH]1	-0.1	-8.0	7.4	-9.2	-0.4	x	x
COc1ccc(-c2nc(-c3ccccc3)[nH]c(=O)c2C#N)cc1	-0.3	0.9	3.9	3.7	-2.1	x	x
Cc1ccccc1C=Nc1ccccc1C(N)=O	0.9	8.0	9.1	2.9	49.6*	71.5*	57.1*
N#CCCCCN1CCCC1	-0.9	10.5	1.8	-3.5	0.5	x	x
CN(c1ccccc1)c1nc(N)c([N+](=O)[O-])c(NCCO)n1	-0.3	25.8	-11.1	1.7	-2.7	x	x
COC(=O)[C@]1(CNC(=O)C(C)(C)C)CC(=O)N(C)[C@@H]1c1ccccc1	x	x	-3.3	x	x	x	x
Cc1c(C)c2c(OCC(=O)N3CCC(C(=O)NCC(C)C)CC3)cc3c(c2oc1=O)CCC(C)(C)O3	8.8	7.8	x	-0.1	51.2*	-3.9	-0.2
Cc1ccc(C)c(C2NC(=O)c3ccccc3N2)c1 (centres undefined)	-0.6	6.7	10.1	0.4	62.9*	92.6*	71.9*
COc1ccc(CCN2Cc3c(N)cccc3C2=O)cc1OC	-0.9	-0.3	7.3	-2.5	3.9	x	x
COc1ccccc1C(CNC(=O)c1cccc(S(=O)(=O)NCc2ccccc2)c1)N(C)C (centres undefined)	2.8	-2.1	-2.2	x	-1.9	x	x
SMILES	BH1578 lux ind	GDH-TPI counter-1	PrPC TRFRET	SARS 3CLpro inh	FBA Mtb inh	Mtb FBA confirm	GDH-TPI counter-2	others
COc1ccccc1N1CCN(C(=O)c2coc(=O)c(Br)c2)CC1	-0.2	15.3	2.5	-4.0	84.4*	+	+
COc1ccc2oc(-c3ccccc3)c(C(=O)N(C)C)c2c1	i	9.6	-5.2	0.8	33.8*	119.6*	112.8*
Cc1cc(=O)oc2cc(OCC(=O)N3CCc4ccccc4C3)ccc12	-0.8	-6.8	-3.4	-0.9	15.1	x	x
CN1CCc2c1nc1ccccc1c2N (tested in a mixture with another compound)	-1.0	8.9	-16.4	-7.4	28.9*	95.7*	82.7*
COc1cc2sc3cc(NCC[C@@H]4CCCN4C)ccc3c(=O)c2cc1OC	-0.4	41.8*	0.0	x	31.9*	+	193.8*
CCN(CC)C(=O)[C@H]1C[C@@H]2[C@H](C[C@@H](c3ccccc3)[C@H]1C)N(c1ccc(F)cc1)C(=O)N2C/C=C(\C)CCC=C(C)C	x	x	0.3	x	x	x	x
O=S(=O)(c1cccs1)N1CN(CC2CCCO2)c2nc3ccccc3nc21 (centres undefined)	-0.5	21.2	-11.0	-4.8	51.3*	70.3*	58.1*
COc1ccccc1NC(=O)c1coc(=O)c(Br)c1	i	5.5	-0.5	-4.4	62.7*	52.1*	46.1*
Nc1c(C(=O)c2ccccc2O)cnn1-c1ccc(S(=O)(=O)N2CCOCC2)cc1[N+](=O)[O-]	x	x	12.2	-1.2	x	x	x
Cc1cc(NC(=O)CSc2cc(C)c3ccccc3n2)no1	-0.4	8.2	10.5	x	0.1	x	x
Cc1csc(NC(=O)c2nc3nccc(C)n3n2)n1	-7.7	27.4	-1.5	-1.4	-0.1	x	x
S=C(NCc1cccc(Cl)c1)OC1CCC12CCC(c1ccccc1)CC2 (centres undefined)	x	x	6.5	x	x	x	x
CCOCCCNC(=O)C(NC(=O)c1ccccc1O)c1ccc(C)cc1 (centres undefined)	i	4.2	-2.4	0.9	41.7*	+	168.7*
COc1ccc(OC)c(/C=N/NC(=O)CC2C(=O)NN=C2C)c1 (centres undefined)	0.6	15.2	-3.6	-0.1	68.2*	41.6*	37.7*
NC(=O)c1cc([N+](=O)[O-])ccc1NCCN1C(=O)c2ccccc2C1=O	x	x	x	-2.0	x	x	x
O=C(c1cc2c(=O)n3ccccc3nc2s1)N1CCN(Cc2ccc3c(c2)OCO3)CC1	i	9.9	-10.1	-2.5	95.6*	21.6	-5.9	GDH-TPI dose=2.32*
COc1cc2c(cc1NC(=S)Nc1ccccc1C)oc1ccccc12	i	36.2*	0.3	5.6	110.7*	55.6*	42.6*
Cc1ccc(NC(=O)CSc2ncc3ccccn23)cc1C	-0.4	1.9	-9.0	2.0	4.7	x	x
O=C(Nc1ccc(C(=O)O)cc1)Nc1ccc(F)cc1F	-0.4	0.0	2.3	6.5	3.8	x	x
CCCCNC(=O)Nc1nnc(-c2ccc(OCC)cc2)o1	2.1	-7.7	-0.4	3.0	29.0*	70.0*	40.5*
CCOC(=O)C1=CCN(S(=O)(=O)c2ccc(Cl)cc2)C1c1cccc(Br)c1 (centres undefined)	x	x	1.5	x	x	x	x
Cc1cccn2c(=O)c3cc(C(=O)N4CCN(Cc5ccccc5)CC4)sc3nc12	0.1	13.3	-13.1	x	57.3*	-2.3	-2.9
COc1cccc(/C=C/c2nc(S(=O)(=O)c3ccccc3)c(N(C)C)o2)c1	3.1	22.4	0.7	0.4	47.0*	57.6*	43.6*
